Laboratory results published in PubChem BioAssay AID1347043 (National Center for Advancing Translational Sciences (NCATS), 2019).
About 1,900 (2.5%) of roughly 76,000 compounds were called active. About 5% were inconclusive and are not listed. Calls follow the shape of the dose curve; as a rule, active = well fitted inhibition curve with a large enough effect; inconclusive = small, poorly fitted or top-dose-only effect; inactive = flat fitted curve, though single readings scatter. For the sample, actives were picked, then their nearest neighbours and some compounds at random.

Target: Luciferin 4-monooxygenase (Photinus pyralis) (UniProt P08659)
Sequence (P08659 whole entry, looked up): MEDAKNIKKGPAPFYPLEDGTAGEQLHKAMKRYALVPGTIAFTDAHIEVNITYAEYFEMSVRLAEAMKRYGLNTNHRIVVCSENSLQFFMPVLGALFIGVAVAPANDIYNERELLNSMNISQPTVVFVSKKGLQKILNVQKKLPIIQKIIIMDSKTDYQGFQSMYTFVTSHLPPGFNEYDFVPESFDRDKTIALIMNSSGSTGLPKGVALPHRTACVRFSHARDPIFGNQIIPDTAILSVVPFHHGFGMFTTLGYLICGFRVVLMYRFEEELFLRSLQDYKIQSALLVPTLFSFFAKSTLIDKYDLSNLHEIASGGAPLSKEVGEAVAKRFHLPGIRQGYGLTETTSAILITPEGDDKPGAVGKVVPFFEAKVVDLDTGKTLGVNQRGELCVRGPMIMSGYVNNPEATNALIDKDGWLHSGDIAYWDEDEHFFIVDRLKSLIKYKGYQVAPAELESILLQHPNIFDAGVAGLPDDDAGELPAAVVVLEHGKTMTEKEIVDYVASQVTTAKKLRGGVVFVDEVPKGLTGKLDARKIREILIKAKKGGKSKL
Assay: Firefly luciferase inhibition profiling of diverse chemical library using quantitative high-throughput screening; also: nearly all actives have a fitted effect of over 65% in size
Conditions: purified P. pyralis luciferase, luminescence, biochemical; series mostly up to 115 µM; activity change, negative = inhibition: at the top concentration
In short: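 Purified P. pyralis luciferase (10nM final) in 50mM Tris acetate pH 7.5, 10mM Mg acetate, 0.01% Tween-20, 0.05% BSA with 10uM D-luciferin and 10uM ATP. Compounds titrated qHTS. Luminescence imaged on CCD.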
% is scaled to controls: 0 for no effect and ±100 for the full control effect; potency is read from the fitted curve at half-maximal effect.

Activity change, negative = inhibition, inactive:
CN(C)Cc1nnc(C2CCCN(C(=O)C3(N)CCNCC3)C2)n1C (stereo not drawn) -2.13%
Cc1ccccc1CN1CCOc2cc([S+](=O)([O-])N(C)C)ccc2C1 -3.29% [at 172 µM]
COc1ccc(-c2cc(N3CCC(NC(=O)c4cccc(C)c4)CC3)n[nH]2)cc1 4.47%
CCN1c2cc(C(=O)Nc3ccccc3)ccc2C(=O)N2CCCC21 (stereo not drawn) -13.5%
COc1ccc(C)cc1NC(=O)Cn1nc2n(c1=O)CCCC2 -4.41%
CN(CCNC(=O)CCc1cc2ccccc2[nH]c1=O)C1CCCCC1 -3.21%
COc1cc(Cl)ccc1C(=O)N1CCC[C@H]1c1nc(-c2ccccc2)no1 12.2%
COc1ccnc(CN2CCN(C)C3(CCC(=O)N(C)CC3)C2)c1OC (stereo not drawn) -0.911%
COCCn1c(=O)n([C@H]2CCCN(C(=O)c3cc4ccccc4[nH]3)C2)c2ncccc21 8.11%
O=C(Nc1ccc([C@@H](O)[C@H]2COCC(=O)N2Cc2ccccc2F)cc1)C1CCCCC1 6.26%
COc1ccc(CNC(=O)C[C@@H]2CCNC[C@@H]2Cc2cc(-c3ccc(C(C)(C)C)cc3)on2)cc1OC 0.217%
COCC1CN(C(=O)c2cc(C)n(C)n2)CC12CCNCC2 (stereo not drawn) 1.59%
COc1ccc(OC)c(S(=O)(=O)N2CCCCCCNC(=O)CC2c2ccccc2)c1 (stereo not drawn) -6.43%
COc1ccc(NC(=O)Cn2c(C)ccc(NS(=O)(=O)c3ccccc3)c2=O)cc1 -5.55%
CC(NC(=O)Cc1cccc(F)c1)C(=O)N1CCN(c2ccccn2)CC1 (stereo not drawn) -7.86%
CCc1noc(-c2ccn3c(CNC(=O)c4ccc(OC)c(F)c4)nnc3c2)n1 3.28%
CCN1c2cc(C(=O)Nc3ccc(F)c(C)c3)ccc2C(=O)N2CCCCC21 (stereo not drawn) -21.7%
O=C(NCc1ccccc1C(F)(F)F)c1cc2n(n1)CC(c1ccc3c(c1)OCO3)OC2 (stereo not drawn) -10.1%
CC(C)(C)c1ccnc(N[C@H]2CO[C@H]3[C@@H]2OC[C@@H]3NC(=O)CC2(CC(=O)O)CCCC2)n1 -12.5%
CN1CCN(C2CCOC3(CCN(C(=O)c4cccc5[nH]ccc45)CC3)C2)CC1 (stereo not drawn) 0%
CC(C)CN1CCN(C2CCOC3(CCN(C(=O)C4CCCC4)CC3)C2)CC1 (stereo not drawn) -1.21%
CCN1CCN(c2ccc(C(=O)NCCCn3ccnc3C(C)C)cn2)CC1 0.497%
CCC(C)NC(=O)Cc1csc2nc(C)c(-c3cc(C)n(-c4ccc(C(C)C)cc4)n3)c(=O)n12 (stereo not drawn) -9.06%
Cc1cccc(NC(=O)C2CC(=O)N(c3n[nH]c4ccccc34)C2)n1 (stereo not drawn) -2.55%
Cc1cccc(CN2C[C@@H]3C(=O)N(Cc4ccc5c(c4)OCO5)C(=O)[C@@H]3C2)c1 6.64%
CCN1c2cc(C(=O)NCc3ccc(OC)cc3OC)ccc2C(=O)N2CCCCCC21 (stereo not drawn) 2.45%
O=C(c1ccccc1-n1cccn1)N1CCN(Cc2ccccc2CO)CC1 6.18%
COc1cc(=O)n2c(c1C(=O)Nc1cc(C)ccc1C)CCCC2 -5.74%
Cc1cccc(CN2CCc3nc(C(=O)Nc4ccc(Cl)cc4)oc3CC2)c1 0.619% [at 172 µM]
CSCCNC(=O)c1coc(CN2CCN(C/C=C/c3ccccc3)CC2)n1 -2.08%
Cc1cnc(CCNC(=O)c2ccco2)n1C1CCC1 -14.4%
Cc1cc(CN(C)C(=O)c2cc(COc3ccc(F)cc3F)on2)n[nH]1 -9.52%
Cc1ccc(CN2CCc3nc(C)nc(-c4ccc(O)cc4)c3C2)cc1 -1.5%
O=C(c1ccc2c(c1)OCO2)N1CCCC2(CN[S+](=O)([O-])c3ccccc3N2)C1 (stereo not drawn) -5.81%
CC(=O)N1CCc2[nH]cnc2C12CCN(C(=O)C(C)Oc1ccccc1)CC2 (stereo not drawn) 3.66%
CN(C)c1ccc(CN2CCC3(CC(Cc4ccccc4)=NO3)C2)cc1 (stereo not drawn) -1.37%
COC(=O)c1cccc2nc([C@H]3CCN(Cc4ccccc4)C3)oc12 11% [at 172 µM]
Cc1nn(CCC#N)c(C)c1[C@@H]1C=C[C@@H](NS(=O)(=O)c2ccccc2)C1 7.12% [at 172 µM]
Cc1cccc(C(=O)N2CCCC(C(=O)N3CCN(c4ccccn4)CC3)CCNC(=O)CC2)c1 (stereo not drawn) 7.1%
O=C(c1ccc2nc(-c3ccc(F)cc3)cn2c1)N1CCSCC1 -29.8%
Fc1ccc2oc([C@H]3CCN(C4CCOCC4)C3)nc2c1 -11% [at 230 µM]
CN(c1ccccc1)c1cc(=O)c2ccnc(-c3ccc(CO)cc3)c2o1 -21.1% [at 172 µM]
CN1C(=O)CO[C@H]2CN(C(=O)c3ccccc3)C[C@H]21 0.13% [at 230 µM]
Cc1nn(Cc2ccccc2)c(C)c1[C@@H]1C=C[C@@H](NC(=O)NC(C)C)C1 1.19% [at 172 µM]
COc1ccc(-c2noc([C@@H]3CCCN3C(=O)CCCc3ccccc3)n2)cc1OC -2.67%
CC(C)CN1CCN(C(=O)c2cc3c(s2)CCN(C(=O)c2ccc(Cl)cc2)C3)CC1 -6.31%
Cc1ccc(CS(=O)(=O)N2CCC(C3CCNC3)CC2)cc1C (stereo not drawn) -6.1%
Cc1ccccc1CNC(=O)c1ccc2c(c1)N(C)C1CCCCN1C2=O (stereo not drawn) -12.7%
CN(C)C[C@@H]1CN(Cc2ccccn2)C[C@H]1NC(=O)c1ccc2cc[nH]c2c1 -1.46%
Cc1ccc(S(=O)(=O)Nc2ccc(C)n(CC(=O)NCc3cccc(F)c3)c2=O)cc1 -5.04%
N#Cc1ccc(CN2CCc3nc(C(=O)N4CCOCC4)oc3CC2)cc1 2.1% [at 172 µM]
Cc1ccc(-c2ccc3nnc(CNC(=O)c4ccccn4)n3n2)cc1 0%

Potency, active:
OCc1cccc(-c2cc3c(cn2)CN(Cc2ccccc2)CCN3)c1 14.1 µM
COc1cccc(-c2nc3ccc(-c4ccc5c(c4)OCO5)cc3o2)c1OC 1.12 µM
c1ccc(CNC[C@H]2Cn3cc(-c4ccccc4)nc3CO2)cc1 63.1 µM
Cc1nn(-c2ccc(C(C)(C)C)cc2)c(C)c1[C@@H]1C=C[C@@H](NC(=O)c2ccco2)C1 14.1 µM
CCCNc1cc(N2CCC(CCC(=O)Nc3ccc(C)cc3)CC2)ncn1 28.2 µM
Cc1nnn2c(C(=O)NC3CC3)cccc12 7.08 µM
CN1c2cc(C(=O)Nc3ccc(F)c(F)c3)ccc2C(=O)N2CCCCCC21 (stereo not drawn) 5.62 µM
COCCc1noc(CC2CCOC3(CCN(C(=O)Nc4ccc5c(c4)OCCO5)CC3)C2)n1 (stereo not drawn) 35.5 µM
Cc1ccc(C(=O)Nc2ccc3c(N4CCCCC4)ncnc3c2)s1 22.4 µM
c1cc(N2CCOCC2)ccc1-c1cc(-c2cn[nH]c2)c2cncn2c1 22.4 µM
COc1ccc(-c2cn3c(n2)CO[C@@H](CNCc2ccc(F)c(F)c2)C3)cc1 35.5 µM
